SMILES strings stand for the structures. Hit rate of the full screen: of about 67,000 compounds, about 300 (0.45%) showed an effect of 50% or more. This excerpt belongs to a sample that is enriched for strong results.

The target in the assay is Polyketide synthase Pks13 (Mycobacterium tuberculosis (strain ATCC 25618 / H37Rv)) (UniProt I6X8D2). The experiment in a line: Mycobacterium tuberculosis Polyketide synthase 13 Thioesterase (PKS13). The class given is functional. The note with it: 30 µM. Details: scale not given: in the data most compounds retested in dose-response had high values.
Chain of Polyketide synthase Pks13 (Mycobacterium tuberculosis (strain ATCC 25618 / H37Rv)) (I6X8D2 whole entry): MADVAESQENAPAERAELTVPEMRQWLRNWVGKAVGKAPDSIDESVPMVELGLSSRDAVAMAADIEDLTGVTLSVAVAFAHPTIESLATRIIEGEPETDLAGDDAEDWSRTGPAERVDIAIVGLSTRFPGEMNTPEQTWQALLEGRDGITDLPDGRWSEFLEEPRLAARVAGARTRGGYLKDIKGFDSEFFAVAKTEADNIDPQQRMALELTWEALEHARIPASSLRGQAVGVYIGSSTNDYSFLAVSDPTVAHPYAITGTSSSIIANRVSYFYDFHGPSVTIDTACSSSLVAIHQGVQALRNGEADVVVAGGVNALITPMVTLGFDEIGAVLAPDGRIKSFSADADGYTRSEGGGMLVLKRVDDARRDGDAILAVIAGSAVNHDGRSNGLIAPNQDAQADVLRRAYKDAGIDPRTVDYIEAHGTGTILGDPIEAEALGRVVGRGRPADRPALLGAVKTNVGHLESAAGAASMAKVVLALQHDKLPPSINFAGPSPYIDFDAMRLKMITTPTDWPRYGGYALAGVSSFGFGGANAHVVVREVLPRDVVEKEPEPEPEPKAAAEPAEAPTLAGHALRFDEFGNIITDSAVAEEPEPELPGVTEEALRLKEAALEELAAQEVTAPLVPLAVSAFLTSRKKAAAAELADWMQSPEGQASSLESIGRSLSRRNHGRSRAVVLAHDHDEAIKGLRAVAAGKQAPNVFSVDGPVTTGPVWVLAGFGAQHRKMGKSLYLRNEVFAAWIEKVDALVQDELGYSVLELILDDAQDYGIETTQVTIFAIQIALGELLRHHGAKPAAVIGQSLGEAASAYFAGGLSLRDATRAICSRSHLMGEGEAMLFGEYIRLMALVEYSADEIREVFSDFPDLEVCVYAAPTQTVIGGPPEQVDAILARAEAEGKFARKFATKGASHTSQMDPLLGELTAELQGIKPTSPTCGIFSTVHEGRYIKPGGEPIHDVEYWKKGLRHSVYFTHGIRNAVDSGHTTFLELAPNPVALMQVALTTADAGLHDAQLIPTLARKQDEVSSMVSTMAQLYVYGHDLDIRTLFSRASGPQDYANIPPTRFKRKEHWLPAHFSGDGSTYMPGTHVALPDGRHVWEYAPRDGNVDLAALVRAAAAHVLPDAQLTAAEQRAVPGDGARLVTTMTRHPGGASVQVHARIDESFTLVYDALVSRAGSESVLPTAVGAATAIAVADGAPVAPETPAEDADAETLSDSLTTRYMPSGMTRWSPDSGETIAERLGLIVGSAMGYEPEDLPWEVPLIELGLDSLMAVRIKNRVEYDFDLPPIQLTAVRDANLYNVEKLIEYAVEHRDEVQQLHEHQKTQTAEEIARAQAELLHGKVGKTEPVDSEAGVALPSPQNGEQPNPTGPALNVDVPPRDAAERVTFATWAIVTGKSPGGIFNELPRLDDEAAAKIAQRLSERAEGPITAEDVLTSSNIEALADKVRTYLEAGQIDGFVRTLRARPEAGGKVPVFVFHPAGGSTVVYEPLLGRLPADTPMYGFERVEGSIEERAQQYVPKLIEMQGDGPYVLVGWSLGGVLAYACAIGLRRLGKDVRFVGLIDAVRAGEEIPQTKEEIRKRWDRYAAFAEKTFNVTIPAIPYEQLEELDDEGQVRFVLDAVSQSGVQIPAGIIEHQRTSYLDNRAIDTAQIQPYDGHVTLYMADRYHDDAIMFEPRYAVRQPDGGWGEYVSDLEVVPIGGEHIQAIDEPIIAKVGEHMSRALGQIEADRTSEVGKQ
As for `CC(C)c1cc(CN2CCC(CC(=O)O)CC2)no1`, the Percent Effect was 60.1%.

For `CCN(CC)C(=O)CCNc1cncc(-n2nc(C)cc2C)n1`, the Percent Effect was 10.2%.

In the case of `O=C(C1CC1)N1C[C@H]2CNC[C@@]2(C(=O)NCCCc2ccccc2)C1`, the Percent Effect is -27.1%.

Consider `O=C(C1CC1)N1C[C@H]2CCCN(S(=O)(=O)c3cccc(F)c3)[C@H]2C1`, for which the Percent Effect came out at -2.59%.

Take `O=C(C1CC1)N1CCc2ccccc2C12CCNCC2`: the Percent Effect came to 61.6%.

With `O=C1O[C@@H]2CN(c3ccncc3)C[C@@H]2N1CCCc1ccc(F)cc1`, the Percent Effect was -35.8%.

In the case of `CCN1C[C@H]2CCN(C(=O)C3CCCO3)CC[C@H]2S1(=O)=O` (stereo partly drawn), the Percent Effect was -20.2%.

With `O=C(NCc1ccco1)[C@H]1C[C@H]2OCC[C@H]2N(S(=O)(=O)C2CC2)C1`, the Percent Effect is -7.99%.

As to `COC(=O)CNC(=O)c1sc(-c2ccc(Cl)s2)nc1C`, the Percent Effect is 51.9%.

Regarding `N#Cc1c(N2CCN(CC3CCOC3)CC2)nc2ccccn12` (stereo not drawn), the Percent Effect was 5.84%.

For the compound `Cc1ccoc1C(=O)N1C[C@@H]2COC[C@]2(CNS(C)(=O)=O)C1`, the Percent Effect was -15.4%.

As for `CC(C)=CCN1C[C@H]2CC[C@@H]1CN(S(=O)(=O)c1cccnc1)C2`, the Percent Effect was 7.63%.

As to `CCNc1nc(-c2cccnc2)c(-c2ccnc(NS(C)(=O)=O)n2)s1`, the Percent Effect was found to be 17.5%.

As to `CC(C)(C)c1nc(CNc2ccccc2SCCC(N)=O)cs1`, the Percent Effect was 6.99%.

Turning to `CN1CCN(C(=O)c2cnc3c(cnn3C3CCCC3)c2)CC1`, the Percent Effect is -58.3%.

`COC(=O)Cn1cccc(S(=O)(=O)N2CCC(C)CC2)c1=O`: the Percent Effect turned out to be 50.5%.

As for `CC1(NC(=O)Cc2csc(NC(=O)c3ccccc3)n2)CCS(=O)(=O)C1` (stereo not drawn), the Percent Effect was found to be 51.1%.

As for `COCCOCC(=O)N1C[C@H]2CC[C@@H]1CN(C1Cc3ccccc3C1)C2`, the Percent Effect was -22.6%.

Turning to `CCc1nnc(Nc2cccc(C3CCN(C(=O)CO)CC3)n2)s1`, the Percent Effect is 4.46%.

As for `CC(C)OCc1ccc(CNc2cncc(-n3cccn3)n2)cc1`, the Percent Effect worked out at 16.5%.

With `CC(C)c1cc(NC(=O)CN2CCC(N3CCNC3=O)CC2)on1`, the Percent Effect is 0.26%.

Turning to `Cc1cc(C)n(-c2cncc(NCCNC(=O)c3cccnc3)n2)n1`, the Percent Effect was 2.44%.

As for `CN(Cc1ccco1)C[C@H]1OC[C@@H]2CCN(Cc3cccs3)C[C@@H]21`, the Percent Effect amounted to -7.96%.

With `CN(C)c1ncnc2c1CCN(C(=O)c1cccnc1)CC2`, the Percent Effect stood at 61.9%.

Consider `O=S(=O)(c1ccc(N2CCCCC2)c2nonc12)N1CCCCC1`, for which the Percent Effect was 29.3%.

For `O=C(CC1CC1)N[C@@H]1CN(Cc2nccs2)C[C@@H]2CCCO[C@@H]21`, the Percent Effect was -33.5%.

As to `CC(C)[C@H](NC(=O)c1cccc(CCC(C)(C)O)c1)C(N)=O`, the Percent Effect is 5.12%.

Consider `Cc1cccc(OC2CCN(c3ncc(C#N)cc3Cl)CC2)n1`, for which the Percent Effect is 26.2%.

Turning to `Cc1cnc(N2C[C@@H]3CCN(CC4CC4)C(=O)[C@H]3C2)nc1`, the Percent Effect came to -1.64%.

On to `COc1ccnc(N2C[C@@H]3CC[C@H](C2)N(CC2CC2)C3)n1`, for which the Percent Effect was -40.5%.

On to `CCCn1c(N2CCCCC2)nc2c(C)nn(C)c2c1=O`, for which the Percent Effect is 14%.

As to `CCN(CCC(F)(F)F)C(=O)Nc1cccc(N2CCOCC2)c1`, the Percent Effect was found to be -2.57%.

For `COCC(=O)N1CCc2ccccc2C12CCNCC2`, the Percent Effect is -33%.

For `Cc1ccc(N2C[C@H]3CCC[C@@H](CN(C)C)[C@H]3C2)nn1`, the Percent Effect was -24.5%.

For `COc1cccc(CN2CCC3(COCc4cnc(N(C)C)nc43)C2)c1` (stereo not drawn), the Percent Effect was 111%.

Turning to `Cc1noc(C)c1C(=O)N1C[C@H]2CC[C@@H]1CN(c1cnccn1)C2`, the Percent Effect was -13.5%.

With `Cc1ccc(-c2nnc([C@H]3CCN(C4CCC4)C3)o2)cc1`, the Percent Effect is 11.8%.

With `O=c1c(-c2ccnc(N3CCC[C@H]3CO)n2)cnc2sccn12`, the Percent Effect is 47.6%.

Consider `CC1(C(=O)NCc2cccnc2Oc2ccc(F)cc2F)CCCNC1` (stereo not drawn), for which the Percent Effect was -16.5%.

Consider `Cc1cc(NC(=O)CN2CCC(N3CCNC3=O)CC2)on1`, for which the Percent Effect amounted to -25.3%.

Consider `CNC(=O)N1C[C@H]2CC[C@@]3(N=C(c4ccccc4)NC3=O)[C@H]2C1`, for which the Percent Effect was -17.2%.

`Cc1cnc(N2CCC(c3ccccc3)CC2)nc1-c1ccnn1C`: the Percent Effect was -31.6%.

Turning to `Cc1nn(C)cc1C1=NS(=O)(=O)N(C)C(C(=O)Nc2ccc(Br)cc2)=C1`, the Percent Effect is 57.7%.

On to `CCOC(=O)[C@]12CCCN(Cc3nccs3)C[C@H]1CN(CC(C)C)C2`, for which the Percent Effect is -5.86%.

For `N#Cc1cc(C#N)c(SCC(=O)NCc2ccc(F)cc2)nc1N`, the Percent Effect turned out to be -6.72%.

In the case of `O=C([C@H]1COC[C@H]2CN(C3CCOCC3)C[C@H]21)N1CCCCO1`, the Percent Effect was determined as -4.79%.

In the case of `CC(C)CN1C(=O)CO[C@@H]2CN(C(=O)C3CCOC3)C[C@H]21` (stereo partly drawn), the Percent Effect came to 12.2%.

On to `O=C(C1CC1)N1CCN(C(=O)C2CC(=O)N(c3ccccc3Br)C2)CC1` (stereo not drawn), for which the Percent Effect turned out to be -26.4%.

Consider `CSc1nccc(N2CCC3(CCCN(CC4CC4)C3)C2)n1` (stereo not drawn), for which the Percent Effect was -0.995%.

Regarding `Cc1cc(C(=O)NCc2cc(C)oc2C)no1`, the Percent Effect is 59.4%.

For the compound `CC(C)N(C)C[C@H]1C[C@@H]2CN(Cc3ccco3)C[C@@H]2O1`, the Percent Effect was -28.7%.

For the compound `c1ccc(NC[C@@H]2CCC[C@@H]3CN(Cc4cccnc4)C[C@@H]32)nc1`, the Percent Effect is -17.4%.

As to `Cc1noc(C)c1CN1CC[C@H]2[C@H]1CCN2CC1CCOCC1`, the Percent Effect is 10.3%.

Regarding `CCCS(=O)(=O)N1C[C@H]2C[C@H](C(=O)N3CCOCC3)[C@@H](C1)O2`, the Percent Effect is -22.9%.

As to `Cn1cc(-c2ncc3c(c2C(=O)O)CCN(CC2CCOC2)C3)cn1` (stereo not drawn), the Percent Effect was determined as 111%.

On to `Cc1cc(C)n(-c2cncc(NCCNC(=O)C(C)C)n2)n1`, for which the Percent Effect was 35.4%.

As for `O=C(Cc1cccc(F)c1)N1CCc2ncnc(NC3CC3)c2CC1`, the Percent Effect was 121%.

Take `CN(C)c1ccc(C(=O)NCc2ccc(N3CCOCC3)cc2)cn1`: the Percent Effect was -1.83%.

For `Cc1cccc(CN2C[C@@H]3COC[C@]3(CNC(=O)N3CCCC3)C2)n1`, the Percent Effect was -7.01%.

For `N#Cc1cccc(N2CCC3(CCC(=O)N(CCCO)C3)CC2)n1`, the Percent Effect was determined as -0.0305%.

With `COC(=O)C(C)(C)NC(=O)c1cnc(C(C)(C)C)s1`, the Percent Effect is -10.1%.

As to `c1cncc(CN2CCN3C[C@H](Oc4cncnc4)C[C@H]3C2)c1`, the Percent Effect was 0.84%.

As for `CCS(=O)(=O)N1CCC(CSc2ccccc2)C1` (stereo not drawn), the Percent Effect is 9.93%.

Turning to `Cc1ccc(N2CC[C@H]3OCC[C@@]3(C(=O)N3CCCO3)C2)nn1`, the Percent Effect stood at -34%.

With `Cn1cncc1-c1nnc([C@H]2CCN(Cc3ncc[nH]3)C2)o1`, the Percent Effect came out at 61%.

Turning to `c1ccc(CCCN2CC[C@H](c3nnc(-c4ccccc4)o3)C2)cc1`, the Percent Effect was 96.4%.

On to `O=C(c1cnc2c(cnn2C2CCCC2)c1)N1CCN(CCO)CC1`, for which the Percent Effect was determined as 90.8%.

In the case of `CC(=O)N1C[C@@H](F)[C@@H](OCc2nc3ccc(C#N)cc3[nH]2)C1`, the Percent Effect was determined as -28.7%.

The record behind these values is ChEMBL document CHEMBL3988442, “University of Dundee, Small-Polar-MMV Screening Library” (2021).
